Experimental data as given in the supplement of paper PMC8728848.
This excerpt belongs to a sample that is enriched for the strongest signals.

How the values were obtained:
Test in all cases: glycan array binding signal (z-score within array); higher = stronger binding
Conditions in all cases: glycan notation: IUPAC condensed, linker removed
[1] = molecular target: Fuc(a1-2)Gal(b1-4)GlcNAc(b1-2)[Fuc(a1-2)Gal(b1-4)GlcNAc(b1-4)]Man(a1-3)[Fuc(a1-2)Gal(b1-4)GlcNAc(b1-2)Man(a1-6)]Man(b1-4)GlcNAc(b1-4)GlcNAc
Summary of the method: (§1)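 Glycan array binding is given as a within-array Z-score, which can be read as non-binding when negative. The arrays, 3228 of them, came from the Consortium for Functional Glycomics database and were retained only where the protein sequence was available. Z-scores were averaged across arrays of the same protein sequence at different concentrations or buffers and across linkers.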

[2] = molecular target: Fuc(a1-2)Gal(b1-4)GlcNAc(b1-6)GalNAc
Summary of the method: as §1

[3] = molecular target: Fuc(a1-2)Gal(b1-4)[Fuc(a1-3)]GlcNAc(b1-2)[Fuc(a1-2)Gal(b1-4)[Fuc(a1-3)]GlcNAc(b1-4)]Man(a1-3)[Fuc(a1-2)Gal(b1-4)[Fuc(a1-3)]GlcNAc(b1-2)Man(a1-6)]Man(b1-4)GlcNAc(b1-4)GlcNAc
Summary of the method: as §1

[4] = molecular target: Fuc(a1-2)Gal(b1-4)[Fuc(a1-3)]GlcNAc(b1-3)Gal(b1-4)[Fuc(a1-3)]GlcNAc(b1-3)Gal(b1-4)[Fuc(a1-3)]GlcNAc
Summary of the method: as §1

[5] = molecular target: Fuc(a1-2)Gal6S(b1-3)GlcNAc
Summary of the method: as §1

Fuc(a1-2)Gal6S(b1-4)Glc = molecular target: Fuc(a1-2)Gal6S(b1-4)Glc
Summary of the method: as §1

[6] = molecular target: Fuc(a1-2)[Gal(a1-4)]Gal(b1-4)GlcNAc
Summary of the method: as §1

[7] = molecular target: Fuc(a1-3)[Gal(b1-4)]GlcNAc
Summary of the method: as §1

[8] = molecular target: Fuc(a1-3)[Gal(b1-4)]GlcNAc(b1-2)Man
Summary of the method: as §1

[9] = molecular target: Gal(a1-3)Gal(b1-3)GlcNAc(b1-2)Man(a1-3)[Gal(a1-3)Gal(b1-3)GlcNAc(b1-2)Man(a1-6)]Man(b1-4)GlcNAc(b1-4)GlcNAc
Summary of the method: as §1

Gal(a1-3)Gal(b1-4)GlcNAc = molecular target: Gal(a1-3)Gal(b1-4)GlcNAc
Summary of the method: as §1

[10] = molecular target: Gal(a1-3)Gal(b1-4)GlcNAc(b1-2)Man(a1-3)[Gal(a1-3)Gal(b1-4)GlcNAc(b1-2)Man(a1-6)]Man(b1-4)GlcNAc(b1-4)GlcNAc
Summary of the method: as §1

[11] = molecular target: Gal(a1-3)Gal(b1-4)[Fuc(a1-3)]GlcNAc
Summary of the method: as §1

[12] = molecular target: Gal(a1-3)[Gal(a1-4)]Gal(b1-4)GlcNAc
Summary of the method: as §1

[13] = molecular target: Gal(a1-4)Gal(b1-3)GlcNAc(b1-2)Man(a1-3)[Gal(a1-4)Gal(b1-3)GlcNAc(b1-2)Man(a1-6)]Man(b1-4)GlcNAc(b1-4)GlcNAc
Summary of the method: as §1

Gal(a1-4)Gal(b1-4)GlcNAc = molecular target: Gal(a1-4)Gal(b1-4)GlcNAc
Summary of the method: as §1

[14] = molecular target: Gal(a1-4)Gal(b1-4)GlcNAc(b1-2)Man(a1-3)[Gal(a1-4)Gal(b1-4)GlcNAc(b1-2)Man(a1-6)]Man(b1-4)GlcNAc(b1-4)GlcNAc
Summary of the method: as §1

[15] = molecular target: Gal(a1-4)Gal(b1-4)GlcNAc(b1-3)Gal(b1-4)Glc
Summary of the method: as §1

Gal(a1-4)GlcNAc = molecular target: Gal(a1-4)GlcNAc
Summary of the method: as §1

[16] = molecular target: Gal(b1-3)Gal(b1-4)GlcNAc(b1-2)Man(a1-3)[Gal(b1-3)Gal(b1-4)GlcNAc(b1-2)Man(a1-6)]Man(b1-4)GlcNAc(b1-4)GlcNAc
Summary of the method: as §1

[17] = molecular target: Gal(b1-3)GalNAc(b1-3)Gal(a1-4)Gal(b1-4)Glc
Summary of the method: as §1

[18] = molecular target: Gal(b1-3)GlcNAc(b1-3)Gal(b1-4)Glc
Summary of the method: as §1

[19] = molecular target: Gal(b1-4)GlcNAc(b1-2)Man(a1-6)[Man(a1-3)]Man(b1-4)GlcNAc(b1-4)GlcNAc
Summary of the method: as §1

Gal3S(b1-3)GlcNAc = molecular target: Gal3S(b1-3)GlcNAc
Summary of the method: as §1

[20] = molecular target: Gal3S(b1-3)[Fuc(a1-4)]GlcNAc
Summary of the method: as §1

[21] = molecular target: GalNAc(b1-3)Gal(a1-4)Gal(b1-4)GlcNAc(b1-3)Gal(b1-4)Glc
Summary of the method: as §1

GalNAc(b1-4)GlcNAc = molecular target: GalNAc(b1-4)GlcNAc
Summary of the method: as §1

[22] = molecular target: GlcNAc(a1-4)Gal(b1-4)GlcNAc(b1-3)Gal(b1-4)Glc
Summary of the method: as §1

[23] = molecular target: GlcNAc(a1-4)Gal(b1-4)GlcNAc(b1-3)Gal(b1-4)[Fuc(a1-3)]GlcNAc(b1-3)Gal(b1-4)[Fuc(a1-3)]GlcNAc
Summary of the method: as §1

[24] = molecular target: GlcNAc(b1-2)Man(a1-3)[GlcNAc(b1-2)Man(a1-6)]Man(b1-4)GlcNAc(b1-4)[Fuc(a1-6)]GlcNAc
Summary of the method: as §1

[25] = molecular target: GlcNAc(b1-2)[GlcNAc(b1-6)]Man(a1-6)[GlcNAc(b1-2)Man(a1-3)]Man(b1-4)GlcNAc(b1-4)[Fuc(a1-6)]GlcNAc
Summary of the method: as §1

[26] = molecular target: GlcNAc(b1-3)Gal(b1-4)GlcNAc(b1-3)GalNAc
Summary of the method: as §1

[27] = molecular target: GlcNAc(b1-3)[GlcNAc(b1-4)][GlcNAc(b1-6)]GlcNAc
Summary of the method: as §1

Man(a1-2)Man(a1-3)Man = molecular target: Man(a1-2)Man(a1-3)Man
Summary of the method: as §1

[28] = molecular target: Neu5Ac(a2-3)Gal(b1-4)GlcNAc(b1-2)Man(a1-3)[GlcNAc(b1-4)][Neu5Ac(a2-3)Gal(b1-4)GlcNAc(b1-2)Man(a1-6)]Man(b1-4)GlcNAc(b1-4)GlcNAc
Summary of the method: as §1

[29] = molecular target: Neu5Ac(a2-3)Gal(b1-4)GlcNAc(b1-3)Gal(b1-4)[Fuc(a1-3)]GlcNAc
Summary of the method: as §1

[30] = molecular target: Neu5Ac(a2-3)[GalNAc(b1-4)]Gal(b1-4)Glc
Summary of the method: as §1

[31] = molecular target: Neu5Ac(a2-6)Gal(b1-4)GlcNAc6S
Summary of the method: as §1

[32] = molecular target: Neu5Gc(a2-8)Neu5Ac(a2-3)Gal(b1-4)GlcNAc
Summary of the method: as §1

B1: PA-IL (Pseudomonas aeruginosa), Q05097 (protein)
chain: MAWKGEVLANNEAGQVTSIIYNPGDVITIVAAGWASYGPTQKWGPQGDREHPDQGLICHDAFCGALVMKIGNSGTIPVNTGLFRWVAPNNVQGAITLIYNDVPGTYGNNSGSFSVNIGKDQS
[1]
  glycan array binding signal (z-score): -0.197
[2]
  glycan array binding signal (z-score): -0.201
[3]
  glycan array binding signal (z-score): -0.185
[4]
  glycan array binding signal (z-score): -0.213
[5]
  glycan array binding signal (z-score): -0.225
Fuc(a1-2)Gal6S(b1-4)Glc
  glycan array binding signal (z-score): -0.229
[6]
  glycan array binding signal (z-score): 5.44
[7]
  glycan array binding signal (z-score): -0.224
[8]
  glycan array binding signal (z-score): -0.233
[9]
  glycan array binding signal (z-score): 0.015
Gal(a1-3)Gal(b1-4)GlcNAc
  glycan array binding signal (z-score): 5.08
[10]
  glycan array binding signal (z-score): 6.97
[11]
  glycan array binding signal (z-score): 5.02
[12]
  glycan array binding signal (z-score): 6.55
[13]
  glycan array binding signal (z-score): 7.29
Gal(a1-4)Gal(b1-4)GlcNAc
  glycan array binding signal (z-score): 4.79
[14]
  glycan array binding signal (z-score): 8.23
[15]
  glycan array binding signal (z-score): 5.73
Gal(a1-4)GlcNAc
  glycan array binding signal (z-score): 3.63
[16]
  glycan array binding signal (z-score): 7.65
[17]
  glycan array binding signal (z-score): -0.228
[18]
  glycan array binding signal (z-score): -0.228
[19]
  glycan array binding signal (z-score): -0.237
Gal3S(b1-3)GlcNAc
  glycan array binding signal (z-score): -0.229
[20]
  glycan array binding signal (z-score): -0.225
[21]
  glycan array binding signal (z-score): -0.228
GalNAc(b1-4)GlcNAc
  glycan array binding signal (z-score): -0.236
[22]
  glycan array binding signal (z-score): -0.23
[23]
  glycan array binding signal (z-score): -0.203
[24]
  glycan array binding signal (z-score): -0.214
[25]
  glycan array binding signal (z-score): -0.217
[26]
  glycan array binding signal (z-score): -0.221
[27]
  glycan array binding signal (z-score): -0.228
Man(a1-2)Man(a1-3)Man
  glycan array binding signal (z-score): -0.226
[28]
  glycan array binding signal (z-score): -0.244
[29]
  glycan array binding signal (z-score): -0.226
[30]
  glycan array binding signal (z-score): -0.226
[31]
  glycan array binding signal (z-score): -0.228
[32]
  glycan array binding signal (z-score): -0.245
